# An excerpt weighted towards active compounds, which were near 2.3% of everything screened.
# A549 viability – A549 cytotoxicity, counter-screen for Nrf2 inhibitors | A549 ARE-Fluc cells, CellTiter-Fluor viability, 18-24 h | Potency, µM (titrated, usually from 46 µM), usual class: inhibitors | hit rate 0.16% among 390,000 | AID 504648
#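 A549 ARE-Fluc cells in 5% FBS OPTI-MEM, 5000 cells/well, rested 2 h then exposed to compounds in concentration-response for 18-24 h at 37 °C. Viability by CellTiter-Fluor fluorescence (Ex 405/Em 525) after 30 min; luciferase luminescence (BugLite, 15 min, RT) read afterwards.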
# Nrf2 block – blocks Nrf2 signaling; A549 ARE-Fluc reporter, luciferase luminescence, 18-24 h; Potency, µM (doses to about 46 µM), actives largely listed as inhibitors; hit rate 2.1% among 360,000; AID 504444; further: nearly all actives have a fitted effect of over 60% in size
#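 Quantitative HTS in A549 cells stably bearing an antioxidant response element-firefly luciferase construct. Inhibition of Nrf2-driven transcription was scored by luminescence after 18-24 h of compound exposure at 37 °C.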
# Giardia killer – Giardia lamblia killing; AID 540267; activity change, % at 7.66 µM, hits read low; hit rate 0.15% among 340,000; Giardia lamblia trophozoite viability; in the data active means activity change below about -80%; inconclusive means between about -30% and that limit;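 further: parasites exposed to compound for two days anaerobically before the ATP read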
#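 Trophozoite viability was measured as ATP-dependent luminescence, read 15-30 min after reagent addition. Before that, parasites at 100 cells/well were exposed to compounds for 48 h, anaerobically, at 37 deg C.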
# Anesthetic bind – candidate novel general anesthetic via apoferritin binding | apoferritin/1-aminoanthracene competitive binding, fluorescence | hit rate 0.074% among 350,000 | Potency, µM (highest dose often 77.5 µM), actives largely listed as inhibitors | P02791 | AID 485281; further: nearly all actives have a fitted effect of over 20% in size
# Target sequence (P02791 2-175 limits assumed): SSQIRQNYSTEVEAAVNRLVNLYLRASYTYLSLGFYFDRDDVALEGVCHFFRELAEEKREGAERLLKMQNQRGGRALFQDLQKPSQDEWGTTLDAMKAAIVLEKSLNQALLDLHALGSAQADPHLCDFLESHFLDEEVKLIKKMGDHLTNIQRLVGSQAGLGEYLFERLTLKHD
#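 Concentration-response curves derived by four-parameter Hill fitting of normalized fluorescence, where compounds displaced 1-AMA from 10 uM horse apoferritin following a brief 10 min room-temperature incubation; propofol titration acted as positive control.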
# Nrf2 activator – activators of Nrf2 (ARE) signaling | AREc32 ARE-luciferase reporter (MCF7-derived line), luminescence, 24 h | hit rate 0.31% among 410,000 | Potency, µM (titrated, usually from 46.1 µM), actives largely listed as activators; further: nearly all actives have a fitted effect of over 65% in size
#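 Each well held 1000 AREc32 cells, which were incubated with compound for 24 hr at 37 deg C after overnight attachment, and ARE reporter activity was quantified by firefly luciferase luminescence.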
# mIDH1 inhibitor – human IDH1 R132H inhibition; hit rate 0.093% among 390,000; Potency, µM (titrated, usually from 76.6 µM), usual class: inhibitors; IDH1-R132H enzyme, NADPH consumption, diaphorase/resazurin fluorescence; O75874; AID 602179; further: nearly all actives have a fitted effect of over 65% in size
# Target sequence (O75874 whole entry R132H, stated change not applied): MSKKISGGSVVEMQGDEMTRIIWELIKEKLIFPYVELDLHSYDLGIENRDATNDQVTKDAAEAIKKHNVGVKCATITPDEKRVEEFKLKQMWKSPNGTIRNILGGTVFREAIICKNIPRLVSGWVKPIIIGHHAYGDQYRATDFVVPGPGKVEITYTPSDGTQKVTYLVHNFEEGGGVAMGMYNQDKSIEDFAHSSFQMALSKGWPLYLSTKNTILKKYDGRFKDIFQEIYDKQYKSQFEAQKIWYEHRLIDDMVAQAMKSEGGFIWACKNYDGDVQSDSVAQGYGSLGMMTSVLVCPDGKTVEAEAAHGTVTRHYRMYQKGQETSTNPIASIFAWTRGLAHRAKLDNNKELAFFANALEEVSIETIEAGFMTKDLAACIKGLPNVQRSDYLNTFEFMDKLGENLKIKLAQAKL
#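 IDH1-R132H (0.5 ug/mL) preincubated 30 min with compound, then NADPH (0.016 mM) and alpha-KG (2 mM) added; 80 min at RT, pH 7.5. Remaining NADPH coupled via diaphorase/resazurin to fluorescence (540/590 nm); concentration-response curves normalized to no-enzyme control.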
# Hits are given with their value; n = inactive; u = inconclusive; x = no result shown; [ ] = dose if it differs, or a comment. Unless noted, the call rests on the fitted dose curve; in most records, active means well fitted curve in the direction sought with a large enough effect; inconclusive means small, poorly fitted or top-dose-only effect, or another doubt; inactive means no such curve, though single readings can be large; an effect the other way counts as inactive or inconclusive.
SMILES,A549 viability,Nrf2 block,Giardia killer,Anesthetic bind,Nrf2 activator,mIDH1 inhibitor
CCN(Cc1ccccc1)S(=O)(=O)c1cc(C(=O)NCC2CCCCC2)ccc1OC,n,12µM,n,n,n,n
COc1ccc(-c2ccc3oc(-c4ccc(OC)cc4)c(-c4ccc(OC)cc4)c3c2)cc1,n,n,n,x,n,n
Cc1ccc2sc(N(Cc3cccnc3)C(=O)CCS(=O)(=O)c3ccccc3)nc2c1C,n,x,x,n,n,n
O=C(c1cccs1)N(C(=O)c1cccs1)c1ccc(Br)cn1,u,u,n,n,u,n
Cc1cccc(NS(=O)(=O)c2ccc(NC(=O)CN(c3cc([N+](=O)[O-])ccc3C)S(C)(=O)=O)cc2)c1,u,18µM,n,n,n,n
COc1ccc(NC(=O)C(=O)NCc2ccco2)c(OC)c1,n,n,x,n,n,n
Cc1ccc(/C=C/c2onc(C)c2S(=O)(=O)N2CCC(C(=O)Nc3ccc(C)c(N(C)C)c3)CC2)cc1,n,x,x,n,n,n
COc1ccccc1-n1cc2c([N+](=O)[O-])cc([N+](=O)[O-])cc2n1,n,n,-85.3,n,n,n
CCOC(=O)N1CCN(S(=O)(=O)c2ccc(C(=O)NNc3nc4cc(C)cc(C)c4s3)cc2)CC1,u,3.7µM,n,n,n,n
C/C(=N\Nc1nccnc1Cl)c1ccc(Cl)c(Cl)c1,n,u,n,n,14µM,n
CCN(CC)C(=O)c1cccc(-c2csc(C(C)(NC(C)=O)c3ccc(OC)cc3)n2)c1 (stereo unspecified),x,x,x,x,n,x
CN1C=C/C(=C\c2cc[n+](C)c3ccccc23)c2ccccc21,u,5.8µM,n,u,n,n
COc1ccc(/C=N/NC(=O)c2ccc(CSc3nc(C)cc(C)n3)cc2)cc1O,n,20.6µM,n,n,n,n
Oc1ccc(N=Nc2ccc3ccccc3c2)cc1,n,2.59µM,n,u,n,n
COc1ccccc1-c1c(C(F)(F)F)oc2cc(OC(=O)c3ccccc3[N+](=O)[O-])ccc2c1=O,n,n,n,n,n,n
CC(C)(C)c1ccc(Cn2nnc3c(=O)[nH]c(C4CCCN(C(=O)c5cccs5)C4)nc32)cc1 (stereo unspecified),n,23.1µM,n,u,n,n
COc1ccccc1N1CCN(S(=O)(=O)c2ccc3nc(-c4ccccc4)[nH]c3c2)CC1,n,23.1µM,n,n,n,n
CCOC(=O)/C=C1\CN(Cc2cc(OC)c(OC)c(OC)c2)S(=O)(=O)c2ccc(C(F)(F)F)cc21,n,21µM,n,u,n,n
Cc1ccc(C(C(=O)Nc2ccc3c(c2)OCO3)N(C)C(=O)Cc2c[nH]c3ccccc23)cc1 (stereo unspecified),u,23µM,n,n,n,n
c1ccc(CNc2nc(-c3ccccn3)nc3ccccc23)cc1,n,16µM,n,n,n,n
CSCC[C@H](NC(=O)[C@H](CC(C)C)N(C)C(=O)[C@@H]1CCCN1C(=O)[C@H](Cc1ccccc1)NC(=O)[C@H](Cc1ccccc1)NC(=O)CCC(C)N)C(=O)O (stereo partly specified),x,x,x,n,x,x
O=C(Nc1ccc2c(c1)CCCN2C(=O)c1cccs1)c1c(F)cccc1Cl,n,25.9µM,n,n,n,n
CCOc1ccc(CCNC(=O)c2cc3c(=O)oc4ccc(C)cc4c3s2)cc1OCC,n,n,x,n,n,n
c1ccc(OCCCCn2cnc3ccccc32)cc1,n,23µM,n,n,n,n
CCC(=O)N1CCN(c2ccc(NC(=O)c3ccc([N+](=O)[O-])o3)cc2Cl)CC1,n,u,-92,n,u,n
SMILES,A549 viability,Nrf2 block,Giardia killer,Anesthetic bind,Nrf2 activator,mIDH1 inhibitor
COc1cccc(NC(=O)C2CCN(S(=O)(=O)c3ccc4c(c3)NC(=O)C(C)S4)CC2)c1 (stereo unspecified),n,u,n,n,n,n
Cc1ccc(NS(=O)(=O)c2ccc(Cl)s2)nc1,n,n,n,n,n,n
O=C(Nc1ccc2c(c1)CCCN2C(=O)c1cccs1)c1c(F)cccc1F,n,n,n,n,n,n
CCOC(=O)N1CCC(Nc2ncnc3c2cnn3-c2ccccc2)CC1,n,16.4µM,n,n,n,n
CCCCNC(=O)CC1N=C2c3ccccc3N=C(SCC(=O)Nc3ccccc3OC)N2C1=O (stereo unspecified),n,18µM,n,n,n,n
COc1nc(N(C)S(=O)(=O)c2ccc(C)cc2)nc(C)c1Br,n,4.1µM,n,n,n,n
CCc1cccc(NC(=O)c2cc3c(=O)oc4ccc(C)cc4c3s2)c1,n,n,x,n,n,n
COc1cc(OC)c(Nc2c3c(nc4nc(-c5cccs5)nn24)CCCC3)cc1Cl,u,x,x,n,n,31.6µM
Cc1nn(-c2ccccc2)c(N2CCCC2)c1/C=N/Nc1ccc(S(=O)(=O)Nc2ccccc2)cc1[N+](=O)[O-],u,8.2µM,n,n,n,n
CC1Sc2ccc(S(=O)(=O)N3CCC(C(=O)Nc4ccc(Cl)cc4)CC3)cc2NC1=O (stereo unspecified),n,n,n,n,n,n
CCc1nnc(NC(=O)c2nc(S(=O)(=O)Cc3ccccc3)ncc2Cl)s1,u,n,n,n,14.1µM,n
CCc1nnc(NC(=O)c2nc(S(=O)(=O)Cc3cccc(C)c3)ncc2Cl)s1,u,23.1µM,n,n,n,n
CNC(=O)CN(c1ccc(C23CC4CC(CC(C4)C2)C3)cc1)S(C)(=O)=O,n,n,n,u,n,n
CC(=C/c1ccccc1)/C=N/NC(=O)c1nnn(-c2nonc2N)c1CN1CCC(C)CC1,n,n,n,n,n,n
Cc1oc(-c2cccc(Cl)c2)nc1CN1CCCC(C(=O)NCc2ccc(F)cc2)C1 (stereo unspecified),n,n,x,n,n,n
COc1ccc(OC)c(Nc2nc(-c3sc(NC(=O)CC(C)C)nc3C)cs2)c1,n,n,n,n,n,n
O=S(=O)(Cc1ccccc1)N1CCN(c2nc(-c3cccs3)nc3ccccc23)CC1,n,u,n,x,x,x
Cc1ccc(S(=O)(=O)N2CCN(c3nc(C#N)nc4ccccc34)CC2)cc1,n,n,x,x,x,x
CCc1cccc(-n2c(=O)c3cccnc3n2CC(=O)Nc2ccc(OC)c(Cl)c2)c1,n,8.2µM,x,n,n,n
COc1ccc(OC)c(CCNC(=O)c2cnn(-c3ccc(C)cc3C)c2C2CCN(C(=O)OC(C)(C)C)CC2)c1,n,18µM,x,n,n,n
Cc1cc2ncn(/N=C/c3ccc([N+](=O)[O-])s3)c2cc1C,n,u,-98,n,u,n
NC(=O)c1ccc(NC(=O)COC(=O)CCC2CCCC2)cc1,x,x,x,x,n,n
CC(C)(C)OC(=O)Nc1ncnc2c1C(c1ccccc1)c1c(ccc3ccccc13)O2 (stereo unspecified),n,n,x,x,x,x

# Compound activity as filed in PubChem.
